Out of some 360,000 compounds screened, about 17,000 (4.7%) were called active. Roughly 5% stayed inconclusive and do not appear here. Rule as the data show it: active = activity change below about -50%; inconclusive = mostly about -30% to -49%; inactive = weaker than that. For the sample, actives were picked, then their nearest neighbours and some compounds at random.
% is scaled to controls: 0 for no effect and ±100 for the full control effect.

A short description of the assay: qHTS for Inhibitors of Inflammasome Signaling: IL-1-beta AlphaLISA Primary Screen. To be noted: THP-1 LPS/ATP IL-1B secretion, 16 h; at 57.5 µM, hits give low values. The method in brief:
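THP-1 cells pretreated 1 hr with compounds (up to 57.5 uM final), then stimulated with LPS (250 ng/mL final) plus ATP (1.25 mM final); secreted IL-1B measured by AlphaLISA after 16 hr, decreased signal indicating inhibition.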
(In general: qHTS replaces the single test concentration by a dilution series.)
`COCC(=O)N(C)C[C@H]1Oc2cc(Br)ccc2S(=O)(=O)N([C@H](C)CO)C[C@H]1C`: the activity change is 20.9% (inactive). `CCOc1ccccc1N1CCN(C(=O)COc2ccc3c(C)cc(=O)oc3c2)CC1`: the activity change is 23% (inactive). Then `O=C(c1ccc(CS(=O)Cc2ccccc2Cl)o1)N1CCN(c2ccccc2)CC1` (stereo unspecified), with -50.4% (active); and `COc1ccc(C(=O)Nc2ccccc2C(=O)N2CCN(c3ccccc3)CC2)cc1`, with 0% (inactive); and `CN(CC(=O)NCC(c1ccccc1)N1CCCC1)S(=O)(=O)c1ccc(Cl)cc1` (stereo unspecified), with -22.9% (inactive). Then `O=C(COC(=O)c1cncc(Br)c1)Nc1ccc(S(=O)(=O)N2CCOCC2)cc1`, with -5.39% (inactive); and `COc1ccc(-c2cc(C3CCN(c4ncccc4[N+](=O)[O-])CC3)[nH]n2)cc1`, with -28.8% (inactive); and `O=C(O)c1cccc2c1C(=O)N(C1CCCC1)C2`, with -1.11% (inactive).

As for `CCCCCCCCN1C(=O)[C@H](CC(=O)NCc2cccc3ccccc23)C[C@@]2(C(=O)OC)CCCCC=C12`, the activity change was -30% (inactive). Consider `OC(COc1ccc2c(c1)CCC2)CN1CCN(c2cccc(Cl)c2)CC1` (stereo unspecified), for which the activity change was -64.8% (active). With `CN(C)CCOC(=O)C(c1ccccc1)C1(O)CCCC1` (stereo unspecified), the activity change was -8.97% (inactive). On to `COc1cccc(C=CC(=O)C=CC=Cc2ccccc2)c1`, for which the activity change is -59.4% (active). For the compound `CN(C)CCN(C(=O)CN1C(=O)c2ccccc2C1=O)c1nc2cc3c(cc2s1)OCCO3`, the activity change is 10% (inactive). Then `O=C(CSc1ccc([N+](=O)[O-])cn1)Nc1ccc(N2CCOCC2)c(Cl)c1`, with -12.5% (inactive); and `Cc1cc(C)c(S(=O)(=O)N(C)CC(=O)NCC2CCCO2)c(C)c1` (stereo unspecified), with 4.54% (inactive). Then `COc1ccc(-c2cc(NC(C)=O)c3ncc(-c4cc(OC)c(OC)c(OC)c4)n3c2)cn1`, with 41.4% (inactive). For `COc1ccccc1NC(=O)/C=C/C(N)=O` the value was -100% (active); for `O=C(Nc1ccc(S(=O)(=O)N2CCOCC2)cc1)C1CCN(S(=O)(=O)c2ccc(Cl)cc2)CC1`, -6.97% (inactive).

`O=C(CCN1C(=O)c2ccncc2C1=O)Nc1cc(F)ccc1F`: the activity change is 36.2% (inactive). As to `CCCc1cc(=O)n2[nH]c(SCc3ccccc3)nc2n1`, the activity change is 12.3% (inactive). Then `CNC(=O)c1csc(-c2ccccc2)n1`, with -4.77% (inactive). As to `Cc1ccc(S(=O)(=O)NNC(=O)/C=C/c2cccc(F)c2)cc1`, the activity change was -11.4% (inactive). Take `Cc1ccc(-n2ncc3c(=O)n(-c4ccc(C)c(C)c4)c(-c4ccco4)nc32)cc1`: the activity change is -18.4% (inactive). As to `CCOC(=O)CC(=O)CSc1nc(-c2ccccc2)cc(-c2ccc(Cl)cc2)c1C#N`, the activity change is 6.24% (inactive). Consider `O=C1C[C@@H]2c3c(cccc3CN1Cc1ccccc1)C[C@@H](O)[C@H]2O`, for which the activity change is 16.3% (inactive). With `Cc1nn(CC(=O)Nc2ccc(F)cc2)c(=O)c2ccccc12`, the activity change is -1.55% (inactive).

Regarding `CC1CCCCC1NC(=O)CO/N=C/c1ccc(OC(F)F)cc1` (stereo unspecified), the activity change was -0.145% (inactive). For `COc1ccc2c(c1)C(=O)CC(c1ccccc1)O2` (stereo unspecified), the activity change was -12.1% (inactive).

In the case of `O=C(Nc1cccc(S(=O)(=O)Nc2ccc(Cl)cc2)c1)c1ccc2c(c1)OCCO2`, the activity change is -81.3% (active).

As for `CCC(C)(C)n1nnnc1C(c1cccs1)N1CCN(c2nc3ccccc3s2)CC1` (stereo unspecified), the activity change was -62.8% (active).

With `N#CCSc1nc2c(c(=O)n1Cc1ccccc1)C1(CCCC1)Cc1ccccc1-2`, the activity change was 4.25% (inactive).

For `Nc1nc2ncccn2c1-c1ccccc1`, the activity change is 18.6% (inactive). For the compound `Cc1ccc(C)c(NC2=NCC(=O)N2c2ccc3c(c2)OCCO3)c1`, the activity change is 1.69% (inactive). Turning to `C[C@@H]1CN([C@H](C)CO)C(=O)CCCn2nncc2CO[C@@H]1CN(C)C(=O)OCc1ccccc1`, the activity change was -18.7% (inactive). As for `CCOc1ccc(CCNC(=O)Nc2ccccc2)cc1OCC`, the activity change is 30.9% (inactive). For `O=[N+]([O-])c1ncc(Br)cc1Nc1ccccc1` the value was -71.2% (active); for `Cc1cccc(-n2cc(CN3CCN(C(=O)c4ncn[nH]4)CC3)c(-c3cccc(F)c3)n2)c1`, 0.119% (inactive). With `CC1=C(C(=O)N2CCOCC2)CC(CC(=O)NCC2CCCCC2)C(=O)N1Cc1ccc(F)cc1` (stereo unspecified), the activity change is 3.54% (inactive). `O=C(Nc1ccc(NC(=O)c2ccc3c(c2)OCO3)cc1)c1cccc(Cl)c1`: the activity change was 9.41% (inactive).

Turning to `CN(c1ccccc1)S(=O)(=O)c1cccc(NC(=O)Cc2c(F)cccc2Cl)c1`, the activity change is 0% (inactive). On to `CCN1C(=O)[C@@H]2[C@@H](c3ccc(-c4ccc(OC)cc4)c(OC)c3)N3CCC[C@@]3(C(=O)OC)[C@@H]2C1=O`, for which the activity change was -7.49% (inactive). `CC1(C)NC(=O)N(CC(=O)Nc2ccc(-c3ccccc3)cc2)C1=O`: the activity change is 4.98% (inactive). In the case of `COc1ccc2oc(=O)c(C(=O)N3CCCc4ccccc43)cc2c1`, the activity change was -74% (active). For `Cc1ccc(C(=O)/C=C/Nc2ccc(S(=O)(=O)Nc3onc(C)c3C)cc2)cc1` the value was 31.6% (inactive).

For the compound `O=C(O)C(=Cc1ccc([N+](=O)[O-])cc1)CCc1ccccc1`, the activity change is 0.991% (inactive). Turning to `CCN(C(=O)c1ccc(Br)cc1)c1ccccc1`, the activity change is -9.85% (inactive). Then `CC(Nc1ccc([N+](=O)[O-])cc1[N+](=O)[O-])c1ccccc1` (stereo unspecified), with 5.52% (inactive); and `c1ccc(Cc2c(-c3ccco3)nc3c4ccccc4ccn23)cc1`, with -21.7% (inactive); and `CCCCCCNS(=O)(=O)c1ccccc1Br`, with 14% (inactive). For `N=c1n(CCc2ccccc2)c2ccccc2n1Cc1ccccc1F` the value was -81.4% (active). For the compound `C[C@@H]1NS(=O)(=O)c2cc(Cl)ccc2O[C@@H]1c1ccccc1`, the activity change was -5.88% (inactive). As for `COc1ccc(OC(C)C(=O)Nc2cccnc2)cc1` (stereo unspecified), the activity change was -0.423% (inactive). With `Cc1ccc(NC(=O)c2cc(-c3ccccc3O)n[nH]2)cc1C`, the activity change is -6.84% (inactive).

Turning to `CCCN(C(=O)COC(=O)CNS(=O)(=O)c1ccc(NC(C)=O)cc1)C1CCS(=O)(=O)C1` (stereo unspecified), the activity change is 14.5% (inactive). Then `O=S(=O)(NCCc1csc(-c2ccccc2)n1)c1cccnc1`, with 41.8% (inactive).

For the compound `CC(C)NC(=O)/C(C#N)=C\c1ccc(N(C)C)c(Br)c1`, the activity change was -7.21% (inactive).

For the compound `Cc1nc(N)sc1N=Nc1c(C)n(C)n(-c2ccccc2)c1=O`, the activity change is 15.5% (inactive).

For `COc1ccc(N2CCN(C3CCCCC3NS(=O)(=O)c3ccccc3)CC2)cc1` (stereo unspecified), the activity change is -0.438% (inactive). As for `COc1ccc(C(=O)CCC(=O)Nc2ccc(Cl)cc2)cc1`, the activity change is 4.81% (inactive). For `COc1cc(/C=N/O)cc(Br)c1OS(=O)(=O)c1ccc(C)cc1` the value was -4.12% (inactive); for `CCCc1[nH]nc2c1C(c1ccc(Br)s1)C(C#N)=C(N)O2` (stereo unspecified), -99.8% (active); for `COc1ccc(CCCNC(=O)C2Cc3c(-c4cccc(C(N)=O)c4)ccnc3O2)cc1` (stereo unspecified), 34.7% (inactive). In the case of `COc1ccc2nc(-c3ccccn3)ccc2c1`, the activity change is 19.8% (inactive). On to `O=C(COC(=O)c1ccc(S(=O)(=O)N2CCCCCC2)cc1)Nc1ccccc1C(F)(F)F`, for which the activity change was 23% (inactive).

Consider `CCCSC(=S)NC1CCS(=O)(=O)C1` (stereo unspecified), for which the activity change was -105% (active). On to `O=C(/C=C/c1ccc(N2CCOCC2)cc1)c1ccccc1`, for which the activity change was -239% (active). With `Cc1nn(CCOc2ccccc2)c(=O)n1-c1ccccc1F`, the activity change was -5.73% (inactive).

Regarding `Cc1oc2c(c1C(=O)N1CCOCC1)C(=O)c1ccccc1C2=O`, the activity change is -0.813% (inactive). For the compound `CCN1CCN(C(=O)N(Cc2ccc(Cl)cc2)S(=O)(=O)c2ccc(C)cc2)CC1`, the activity change was -3.62% (inactive). In the case of `COc1ccc(C/C(N)=N/OC(=O)c2ccco2)cc1OC`, the activity change is 9.63% (inactive).

With `O=C(NC(Cc1c[nH]c2ccccc12)C(=O)N/N=C/c1ccc(Br)cc1)c1cccs1` (stereo unspecified), the activity change is -61.1% (active).

As to `N#C/C(=C(\O)CCl)c1nnc2n1CCCCC2`, the activity change is 4.27% (inactive).

`Cc1cc2oc(=O)cc(CN3CCN(Cc4ccccc4)CC3)c2cc1C`: the activity change is 1.1% (inactive). As to `COc1cc(C(=O)NCC2(c3ccccc3)CCCC2)ccc1OC(C)C`, the activity change is -0.814% (inactive). Take `CSC1=NN(c2ccccc2)CN(c2ccccc2)N1C`: the activity change was -27.8% (inactive). On to `CCCCC(=O)N(C)c1c(CC)nc2c(OCc3ccc(Cl)cc3Cl)cccn12`, for which the activity change was -54% (active). As for `CO[C@@H]1CN(C)C(=O)c2cc(NC(=O)Nc3cc(F)ccc3F)ccc2OC[C@H](C)N(C(=O)c2ccccn2)C[C@@H]1C`, the activity change was 11% (inactive). Turning to `CSCCC(NC(=O)c1ccccc1)C(=O)N1CCCCCCC1` (stereo unspecified), the activity change is -20.8% (inactive). On to `CCCc1nc2sc3c(c2c(=O)n1NC(=O)CCCl)CCCC3`, for which the activity change is -96.6% (active). For the compound `Cc1ccc2c(N)c(C(=O)c3ccccc3)sc2n1`, the activity change was -69.1% (active).

Turning to `CC12c3ccccc3C(c3ccccc31)C1C(=O)N(Cc3cccnc3)C(=O)C12` (stereo unspecified), the activity change is -50.6% (active).

In the case of `COCCNc1nc(Nc2ccccc2Cl)c2sc(-c3ccccc3)cc2n1`, the activity change was -12.6% (inactive). In the case of `O=C1Nc2ccccc2-n2nnnc2C1N1CCN(c2cccc(C(F)(F)F)n2)CC1` (stereo unspecified), the activity change is -29.2% (inactive). Turning to `Cc1nc(SCc2ccc(F)cc2)c([N+](=O)[O-])[nH]1`, the activity change is 15.4% (inactive). Consider `COC(=O)Cn1nc(-c2ccccc2)c2cc(Cl)ccc21`, for which the activity change was -6.25% (inactive). Take `O=S(=O)(c1ccccc1)c1nc(-c2ccccc2)oc1NCCCN1CCOCC1`: the activity change result is “inactive”. Then `CC1CCCC(NC(=O)c2cccc(N3CCCC3=O)c2)C1C` (stereo unspecified), with 9.06% (inactive). With `O=C(Nc1cccc(F)c1)N1C2CCC1CC(O)(c1cccnc1)C2` (stereo unspecified), the activity change was 31.6% (inactive).

Consider `Cc1cc(N2CCOCC2)nc2ccc(NC(=S)N3CCN(Cc4ccccc4)CC3)cc12`, for which the activity change was -70.6% (active). As to `COc1ccc(OC)c(NC(=O)c2cc(-c3cc(F)ccc3OCC3CCCO3)n[nH]2)c1` (stereo unspecified), the activity change is 0% (inactive). For `COc1ccc(NC(=O)c2cc(-c3cc(OC)c(OC)c(OC)c3)nc3ccccc23)c(OC)c1`, the activity change was 42.6% (inactive).

(Values after PubChem BioAssay AID743279 (National Center for Advancing Translational Sciences (NCATS), 2014).)
